Test results: PubChem BioAssay AID1159580 (chemical genetic matrix, 2015)
Among all 5,500 compounds or so, about 2,000 (36%) were called active. Not shown: some 18% with an inconclusive outcome. Cut-off read from the data, not from the text of the source: active = normalized growth mostly below about 0.91 (no sharp cut-off); inconclusive = no clear call, values can overlap the other calls; inactive = mostly above about 0.92. The list shows a part of the results.

Test: chemical genetic growth profiling, strain panel (AID 1159580);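 note: tested at 20 µM; growth read once vehicle control cultures reached saturation at 30 °C; 1 = growth at the plate median or of vehicle wells; lower values mean less growth of the strain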
Details: growth OD

Measured: normalized growth

C[C@]12CCC(=O)C=C1CCC1C2[C@@H](O)C[C@@]2(C)C1CC[C@]2(O)C(=O)CO (stereo partly drawn)
inactive: S. cerevisiae deletion strains, locus YJR075W, strain HOC1, hits give low values 1.01 | S. cerevisiae deletion strains, locus YKL009W, strain mrt4, hits give low values 0.992 | S. cerevisiae deletion strains, locus YKL068W, hits give low values 1.01 | S. cerevisiae deletion strains, locus YKL085W, strain MDH1 (second series), hits give low values 0.998 | S. cerevisiae deletion strains, locus YKL085W, strain MDH1, hits give low values 0.998 | S. cerevisiae deletion strains, locus YKL160W, strain elf1, hits give low values 0.955 | S. cerevisiae deletion strains, locus YKR001C, strain vps1, hits give low values 0.971 | S. cerevisiae deletion strains, locus YKR026C, strain gcn3, hits give low values 0.993 | S. cerevisiae deletion strains, locus YKR091W, strain srl3, hits give low values 0.999 | S. cerevisiae deletion strains, locus YLL001W, strain dnm1, hits give low values 0.994 | S. cerevisiae deletion strains, locus YLL026W, hits give low values 0.982 | S. cerevisiae deletion strains, locus YLL041C, strain sdh2, hits give low values 0.99 | S. cerevisiae deletion strains, locus YLR027C, strain aat2, hits give low values 1 | S. cerevisiae deletion strains, locus YLR039C, strain RIC1, hits give low values 1.05 | S. cerevisiae deletion strains, locus YLR058C, strain SHM2, hits give low values 1.02 | S. cerevisiae deletion strains, locus YLR102C, strain apc9, hits give low values 0.993 | S. cerevisiae deletion strains, locus YLR113W, strain HOG1, hits give low values 0.99 | S. cerevisiae deletion strains, locus YLR221C, strain rsa3, hits give low values 0.985 | S. cerevisiae deletion strains, locus YLR258W, strain gsy2, hits give low values 0.971 | S. cerevisiae deletion strains, locus YLR262C, strain YPT6 (second series), hits give low values 1 | S. cerevisiae deletion strains, locus YLR262C, strain YPT6, hits give low values 1.08 | S. cerevisiae deletion strains, locus YLR268W, strain sec22, hits give low values 0.977 | S. cerevisiae deletion strains, locus YLR320W, strain mms22, hits give low values 0.986 | S. cerevisiae deletion strains, locus YLR330W, strain CHS5, hits give low values 1.01 | S. cerevisiae deletion strains, locus YLR342W, strain FKS1 (second series), hits give low values 1.01 | S. cerevisiae deletion strains, locus YLR342W, strain FKS1, hits give low values 0.999 | S. cerevisiae deletion strains, locus YLR357W, strain rsc2, hits give low values 0.957 | S. cerevisiae deletion strains, locus YLR370C, strain arc18, hits give low values 1 | S. cerevisiae deletion strains, locus YLR371W, strain rom2, hits give low values 0.971 | S. cerevisiae deletion strains, locus YLR384C, strain iki3, hits give low values 0.998 | S. cerevisiae deletion strains, locus YLR418C, strain cdc73, hits give low values 1.01 | S. cerevisiae deletion strains, locus YML016C, strain PPZ1, hits give low values 1.02 | S. cerevisiae deletion strains, locus YML032C, strain rad52, hits give low values 1.01 | S. cerevisiae deletion strains, locus YML120C, strain ndi1, hits give low values 1.01 | S. cerevisiae deletion strains, locus YML124C, strain tub3, hits give low values 0.994 | S. cerevisiae deletion strains, locus YMR058W, strain fet3, hits give low values 1.01 | S. cerevisiae deletion strains, locus YMR078C, strain ctf18, hits give low values 0.998 | S. cerevisiae deletion strains, locus YMR125W, strain sto1, hits give low values 0.96 | S. cerevisiae deletion strains, locus YMR129W, hits give low values 0.993 | S. cerevisiae deletion strains, locus YMR205C, strain PFK2, hits give low values 0.967 | S. cerevisiae deletion strains, locus YMR223W, strain ubp8, hits give low values 0.993 | S. cerevisiae deletion strains, locus YMR231W, strain pep5, hits give low values 1 | S. cerevisiae deletion strains, locus YMR263W, strain SAP30, hits give low values 1.02 | S. cerevisiae deletion strains, locus YMR307W, strain GAS1, hits give low values 1.04 | S. cerevisiae deletion strains, locus YNL067W, strain RPL9B, hits give low values 1.02 | S. cerevisiae deletion strains, locus YNL071W, strain lat1, hits give low values 1.01 | S. cerevisiae deletion strains, locus YNL153C, strain GIM3, hits give low values 1.03 | S. cerevisiae deletion strains, locus YNL183C, strain NPR1, hits give low values 0.939 | S. cerevisiae deletion strains, locus YNL209W, strain ssb2, hits give low values 0.99 | S. cerevisiae deletion strains, locus YNL233W, strain BNI4, hits give low values 1.02 | S. cerevisiae deletion strains, locus YNL248C, strain rpa49, hits give low values 0.989 | S. cerevisiae deletion strains, locus YNL250W, strain rad50, hits give low values 1.01 | S. cerevisiae deletion strains, locus YNL271C, strain bni1, hits give low values 0.995 | S. cerevisiae deletion strains, locus YNL298W, strain CLA4, hits give low values 1.01 | S. cerevisiae deletion strains, locus YNL307C, strain MCK1, hits give low values 0.995 | S. cerevisiae deletion strains, locus YNL322C, strain KRE1 (second series), hits give low values 0.969 | S. cerevisiae deletion strains, locus YNL322C, strain KRE1, hits give low values 1.01 | S. cerevisiae deletion strains, locus YNR049C, strain mso1, hits give low values 0.999 | S. cerevisiae deletion strains, locus YNR052C, strain pop2, hits give low values 0.999 | S. cerevisiae deletion strains, locus YOL012C, strain htz1 0.617 | S. cerevisiae deletion strains, locus YOL147C, strain pex11, hits give low values 1.02 | S. cerevisiae deletion strains, locus YOR001W, strain rrp6, hits give low values 1.01 | S. cerevisiae deletion strains, locus YOR061W, strain CKA2, hits give low values 1.02 | S. cerevisiae deletion strains, locus YOR069W, strain VPS5, hits give low values 1.01 | S. cerevisiae deletion strains, locus YOR070C, strain gyp1, hits give low values 0.966 | S. cerevisiae deletion strains, locus YOR080W, strain dia2, hits give low values 1.01 | S. cerevisiae deletion strains, locus YOR083W, strain WHI5, hits give low values 0.945 | S. cerevisiae deletion strains, locus YOR106W, strain vam3, hits give low values 0.971 | S. cerevisiae deletion strains, locus YOR136W, strain idh2, hits give low values 0.985 | S. cerevisiae deletion strains, locus YOR144C, strain elg1, hits give low values 0.995 | S. cerevisiae deletion strains, locus YOR184W, strain ser1, hits give low values 0.993 | S. cerevisiae deletion strains, locus YOR231W, strain MKK1, hits give low values 0.99 | S. cerevisiae deletion strains, locus YOR265W, strain rbl2, hits give low values 0.985 | S. cerevisiae deletion strains, locus YOR270C, strain vph1, hits give low values 0.996 | S. cerevisiae deletion strains, locus YOR290C, strain snf2, hits give low values 0.983 | S. cerevisiae deletion strains, locus YOR316C, strain cot1, hits give low values 0.994 | S. cerevisiae deletion strains, locus YPL051W, strain arl3, hits give low values 0.927 | S. cerevisiae deletion strains, locus YPL055C, strain LGE1, hits give low values 1.02 | S. cerevisiae deletion strains, locus YPL078C, strain atp4, hits give low values 0.97 | S. cerevisiae deletion strains, locus YPL106C, strain sse1, hits give low values 0.926 | S. cerevisiae deletion strains, locus YPL240C, strain hsp82, hits give low values 0.992 | S. cerevisiae deletion strains, locus YPL256C, strain CLN2, hits give low values 0.949 | S. cerevisiae deletion strains, locus YPR119W, strain clb2, hits give low values 0.99 | S. cerevisiae deletion strains, locus YPR141C, strain kar3, hits give low values 0.999 | S. cerevisiae deletion strains, locus YPR163C, strain tif3, hits give low values 0.986 | S. cerevisiae deletion strains, locus YPR167C, strain met16, hits give low values 0.991 | S. cerevisiae deletion strains, strain wtn01, hits give low values 0.972 | S. cerevisiae strains, strain wild type, hits give low values 1.02
